The entries come from a sample that favours hits as a whole.
AmpC no deterg – blocks E. coli AmpC beta-lactamase in detergent-free assay; AID 485341; AmpC nitrocefin hydrolysis, absorbance 480 nm, 0.0001% Triton; actives 0.52% (n = 330,000); Potency, µM (highest dose often 57.1 µM), for inactives: at the highest dose activity change, negative = inhibition, hits mostly inhibitors; P00811;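 also: plate controls were no compound for no effect and no enzyme for full effect; nearly all actives have a fitted effect of over 20% in size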
Target sequence (P00811 whole entry, looked up): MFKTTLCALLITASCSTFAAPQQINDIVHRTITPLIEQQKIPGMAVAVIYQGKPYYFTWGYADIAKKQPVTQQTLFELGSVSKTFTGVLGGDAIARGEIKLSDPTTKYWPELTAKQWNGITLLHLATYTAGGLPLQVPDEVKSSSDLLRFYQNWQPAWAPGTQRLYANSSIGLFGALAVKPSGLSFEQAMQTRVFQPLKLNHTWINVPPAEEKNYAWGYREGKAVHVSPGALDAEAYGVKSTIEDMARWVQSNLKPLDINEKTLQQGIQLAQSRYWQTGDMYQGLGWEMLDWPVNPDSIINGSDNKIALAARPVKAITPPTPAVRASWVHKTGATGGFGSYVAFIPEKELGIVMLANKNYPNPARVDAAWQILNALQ
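AmpC (5.3 nM in the dispensed reagent) in 20 mM phosphate pH 7.0 with 0.01% (detergent screen) or 0.0001% Triton X-100 was preincubated with compounds for 15 min at room temperature. Nitrocefin was then added from an 800 uM solution, and hydrolysis was followed at 480 nm.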
AmpC inh detg – AmpC beta-lactamase inhibition with detergent present; AmpC hydrolysis of nitrocefin, absorbance 480 nm, 0.01% Triton; Potency, µM (series often up to 114 µM), without a hit: at the top dose activity change, negative = inhibition, hits mostly inhibitors; actives 0.041% (n = 370,000); AID 485294;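 also: 0% = no-compound wells and -100% = no-enzyme wells; nearly all actives have a fitted effect of over 25% in size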
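20 mM phosphate pH 7.0 + 0.01% (detergent screen) or 0.0001% Triton X-100; 5.3 nM AmpC reagent; cpd preinc 15 min RT; nitrocefin (800 uM stock) to start; A480 q20 s × 4 min; Activity was normalised to no-enzyme and no-compound control wells.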
* hit, by the source's call; [ ] = remark or other dose. Calls follow the shape of the dose curve; as a rule, active = well fitted curve in the direction sought with a large enough effect; inconclusive = small, poorly fitted or top-dose-only effect, or another doubt; inactive = no such curve, though single readings can be large; an effect the other way counts as inactive or inconclusive. Potency is read from the fitted curve at half-maximal effect.

`COc1cccc(CNc2ncnc3cc(OC)c(OC)cc23)c1` gave AmpC no deterg 3.2µM* and AmpC inh detg 5%.
`COc1ccc(C(=O)Nc2ccc3nc(SCC(=O)N(C)c4ccccc4)sc3c2)cc1` gave AmpC inh detg 15%.
OCc1cn(-c2ccccc2)nc1-c1ccco1 was read as AmpC no deterg -7% and AmpC inh detg inconclusive.
For Cc1cc(=O)[nH]c(SCC(=O)Nc2ccc(Br)cn2)n1 the results were AmpC no deterg 1.3µM* and AmpC inh detg 4%.
`O=C(Cn1c(SCCOc2ccc(Cl)cc2)nc2ccccc21)N1CCCCC1` gave AmpC inh detg -3%.
Screening CN(C)CCCN1C(=O)CSC1c1ccccc1 (stereo not given) returned AmpC no deterg 1µM* and AmpC inh detg inconclusive.
`O=C(Cn1cc2c(n1)CCCC2)N1CCc2ccccc21` gave AmpC no deterg -23% and AmpC inh detg -10%.
For CC(C)CCNC(=O)C1C2C=CC3(CN(Cc4ccccc4Cl)C(=O)C13)O2 (stereo not given) the results were AmpC no deterg 8.9µM* and AmpC inh detg inconclusive.
O=C(Nc1nnc(Cc2c[nH]c3ccccc23)s1)c1ccc(Cl)cc1Cl was read as AmpC no deterg -28% and AmpC inh detg inconclusive.
Screening Nc1nc(SCc2ccc(Cl)c(Cl)c2)n[nH]1 returned AmpC no deterg -10% and AmpC inh detg -15%.
Cc1ccc(-c2csc(NC(=O)CSC3=NCCS3)n2)cc1 was read as AmpC no deterg -34% and AmpC inh detg 1%.
Screening O=C(/C=C/c1ccco1)c1ccc(NC(=O)C23CC4CC(CC(C4)C2)C3)cc1 returned AmpC no deterg 18µM* and AmpC inh detg 0%.
Screening Cc1nc2ccccc2c2oc(C(=O)NC3CC3)cc12 returned AmpC no deterg -19% and AmpC inh detg -11%.
`CCCCn1c(C(C)NC(=O)COC)nc2ccccc21` (stereo not given) gave AmpC no deterg -10% and AmpC inh detg 0%.
COc1cc(C(=O)NCC(c2ccc(N(C)C)cc2)N2CCc3ccccc32)cc(OC)c1OC (stereo not given) was read as AmpC inh detg -2%.
`O=C(N/N=C(\CC(=O)c1cccs1)C(F)(F)F)c1cccnc1` gave AmpC no deterg -4% and AmpC inh detg 6%.
For CC(=O)c1ccc(NC(=O)C2CCN(S(=O)(=O)c3cccc4cccnc34)CC2)cc1 the results were AmpC no deterg -22% and AmpC inh detg inconclusive.
Screening Cc1ccc(S(=O)(=O)c2cc3ccccc3oc2=Nc2ccc3c(c2)OCCO3)cc1 returned AmpC no deterg 3.2µM* and AmpC inh detg -5%.
`CC1Cc2nc(SCC(=O)N3CCCC3)n(C)c(=O)c2S1` (stereo not given) gave AmpC no deterg -2% and AmpC inh detg inconclusive.
`CCCCCn1c(CNC(=O)CCC)nc2ccccc21` gave AmpC no deterg 19% and AmpC inh detg inconclusive.
`CCc1nnc(NC(=O)CC(CN(C)S(=O)(=O)c2ccccc2)c2ccccc2)s1` (stereo not given) gave AmpC no deterg 40µM* and AmpC inh detg inconclusive.
COc1cc(C(=O)N=c2sc3c(C)ccc(OC)c3n2C)cc(OC)c1OC was read as AmpC no deterg -7% and AmpC inh detg -6%.
For COc1ccc(-n2ncc3c(NC(C)(C)CO)ncnc32)cc1 the results were AmpC inh detg 4%.
For CN(c1ccccc1)S(=O)(=O)c1cccc(NC(=O)c2ccc(=O)[nH]n2)c1 the results were AmpC no deterg 2µM*.
For CCOc1ccc(NC(=O)c2ccc(NC(=O)N3CCSc4ncccc43)cc2)cc1 the results were AmpC inh detg 13%.
`Cc1cccc(NC(=O)c2cnn(-c3ccccc3)c2-n2cccc2)c1C` gave AmpC inh detg 26%.
Screening O=S1(=O)C=C(SCc2ccc(Cl)c(Cl)c2)Nc2ccccc21 returned AmpC no deterg 18µM* and AmpC inh detg 1%.
Screening COc1cccc(C(=O)NCC(c2ccc(N(C)C)cc2)N2CCOCC2)c1OC (stereo not given) returned AmpC inh detg 8%.
Screening CCNC(=O)COC(=O)c1cc(-c2ccco2)nc2ccccc12 returned AmpC no deterg -22% and AmpC inh detg 0%.
CCc1ccc(NC(=O)N2CC(C)Oc3ccc(C)cc32)cc1 (stereo not given) was read as AmpC inh detg -5%.
For CC(C)C[C@H](N)c1nnc(S(=O)(=O)Cc2ccc(F)cc2)o1 the results were AmpC no deterg 2µM* and AmpC inh detg 1.4µM*.
COc1ccc(C(=O)/C=C/Nc2cc(C)on2)c(OC)c1 was read as AmpC no deterg -3% and AmpC inh detg -8%.
Screening COc1ccc(C2=CC(c3ccccc3Cl)n3nc(-c4ccc(C)cc4)nc3N2)cc1 (stereo not given) returned AmpC inh detg 4%.
For O=C(Nc1ccccc1O)c1ccc(NS(=O)(=O)c2cccc3cccnc23)cc1 the results were AmpC no deterg 16µM* and AmpC inh detg -2%.
`CC(NC(=O)CN1C(=O)COc2ccc(S(=O)(=O)N3CCCCCC3)cc21)c1ccccc1` (stereo not given) gave AmpC inh detg -10%.
Fc1ccc(CSc2nncn2NCc2ccccc2)cc1 was read as AmpC no deterg -4% and AmpC inh detg -3%.
For CC(CNC(=O)CCc1cn(Cc2ccccc2Cl)c2ccccc12)c1ccccc1 (stereo not given) the results were AmpC inh detg -6%.
For CCOC(=O)/C=C1\Nc2ccccc2SC1=O the results were AmpC no deterg 20µM* and AmpC inh detg -10%.
For COc1ccc2c(c1)C1(Nc3ccccc3-c3nc4ccccc4n31)C(=O)N2C (stereo not given) the results were AmpC no deterg -27% and AmpC inh detg -3%.
`COc1ccc(CN2c3c(Br)cccc3C(=O)CS2(=O)=O)cc1` gave AmpC no deterg 13µM*.
`COc1ccccc1NC(=S)NC(=O)/C=C/c1ccco1` gave AmpC no deterg -53% and AmpC inh detg -12%.
For O=C(c1cnc(N2CCCCC2)c2ccccc12)N1CCN(c2cccc(Cl)c2)CC1 the results were AmpC inh detg 0%.
For COC(=O)c1cccc(NC(=O)/C=C/c2ccc([N+](=O)[O-])cc2)c1 the results were AmpC no deterg -25% and AmpC inh detg -12%.
C=CCOc1ccccc1/C=N/NC(=O)c1ccc(Cl)cc1Cl was read as AmpC no deterg 25µM* and AmpC inh detg 1%.
`Cc1ccc(C=C2C(Cl)=C(Cl)C(Cl)=C2Cl)cc1` gave AmpC no deterg 16µM* and AmpC inh detg -1%.
CC(C)(C)C(=O)Nc1c(C(=O)N2CCN(c3ccc(F)cc3)CC2)oc2ccccc12 was read as AmpC inh detg -2%.
For N#CC1=C(N)Oc2cc(N)ccc2C1c1ccc(Cl)cc1 (stereo not given) the results were AmpC no deterg 11µM* and AmpC inh detg -2%.

Screening data (PubChem)
